# Source: the supplement of paper PMC11402862
# Assays:
# Assay in all cases: luciferase reporter transactivation, fold of solvent control; higher = stronger receptor activation
# Conditions in all cases: HEK293T, exposure time: 24 h
# CAR LBD (GAL4 fusion) = test system: CAR LBD (GAL4 fusion)
# Method in brief: (§1)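 Transactivation values are firefly/Renilla luciferase ratios expressed as fold of solvent control and averaged over biological replicates. HEK293T cells (2 × 10^4 cells/well, 96-well plates) grown in DMEM with 10% FBS at 37 °C and 5% CO2 were transfected transiently with TransIT-LT1. Each well carried a GAL4 fusion of a single human nuclear receptor ligand-binding domain, a GAL4-(UAS)5-TK firefly luciferase reporter and a Renilla luciferase plasmid. Exposure to compound lasted 24 h, at 1 to 500 µM in DMEM with 0.5% DMSO.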
# [1] = test system: LXRalpha LBD (GAL4 fusion)
# Method in brief: as §1
# [2] = test system: PPARdelta LBD (GAL4 fusion)
# Method in brief: as §1
# PXR LBD (GAL4 fusion) = PXR LBD (GAL4 fusion) (UniProt O75469)
# Method in brief: as §1
# RARalpha (GAL4 fusion) = test system: RARalpha (GAL4 fusion)
# Method in brief: as §1
# PXR LBD (GAL4 fusion), sequence (O75469 whole entry, looked up, the tested form may be a part): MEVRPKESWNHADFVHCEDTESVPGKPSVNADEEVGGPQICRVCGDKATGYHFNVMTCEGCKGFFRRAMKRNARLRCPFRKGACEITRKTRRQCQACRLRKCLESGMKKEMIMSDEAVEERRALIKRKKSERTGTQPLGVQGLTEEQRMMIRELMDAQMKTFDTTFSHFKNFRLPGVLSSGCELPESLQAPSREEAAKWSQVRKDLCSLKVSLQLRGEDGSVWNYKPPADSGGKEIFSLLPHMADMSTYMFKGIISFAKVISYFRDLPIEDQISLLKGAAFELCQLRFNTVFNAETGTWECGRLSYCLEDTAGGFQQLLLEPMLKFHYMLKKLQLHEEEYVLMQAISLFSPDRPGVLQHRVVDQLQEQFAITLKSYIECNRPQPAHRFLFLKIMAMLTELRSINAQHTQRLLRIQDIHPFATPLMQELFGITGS
structure (smiles),measurement,setting,value
NS(=O)(=O)C(F)(F)C(F)(F)C(F)(F)C(F)(F)C(F)(F)C(F)(F)C(F)(F)C(F)(F)F [perfluorooctane sulfonamide],luciferase reporter transactivation,CAR LBD (GAL4 fusion); concentration: 1 µM,1.08
same,luciferase reporter transactivation,CAR LBD (GAL4 fusion); concentration: 2.5 µM,1.29
same,luciferase reporter transactivation,CAR LBD (GAL4 fusion); concentration: 5 µM,1.18
same,luciferase reporter transactivation,CAR LBD (GAL4 fusion); concentration: 10 µM,1.06
same,luciferase reporter transactivation,CAR LBD (GAL4 fusion); concentration: 100 µM,0.995
same,luciferase reporter transactivation,[1]; concentration: 1 µM,1.05
same,luciferase reporter transactivation,[1]; concentration: 2.5 µM,0.997
same,luciferase reporter transactivation,[1]; concentration: 5 µM,1.08
same,luciferase reporter transactivation,[1]; concentration: 10 µM,1.03
same,luciferase reporter transactivation,[1]; concentration: 100 µM,1.09
same,luciferase reporter transactivation,[2]; concentration: 1 µM,1.15
same,luciferase reporter transactivation,[2]; concentration: 2.5 µM,1.03
same,luciferase reporter transactivation,[2]; concentration: 5 µM,0.974
same,luciferase reporter transactivation,[2]; concentration: 10 µM,0.826
same,luciferase reporter transactivation,[2]; concentration: 100 µM,0.935
same,luciferase reporter transactivation,PXR LBD (GAL4 fusion); concentration: 1 µM,0.779
same,luciferase reporter transactivation,PXR LBD (GAL4 fusion); concentration: 2.5 µM,0.819
same,luciferase reporter transactivation,PXR LBD (GAL4 fusion); concentration: 5 µM,0.699
same,luciferase reporter transactivation,PXR LBD (GAL4 fusion); concentration: 10 µM,0.703
same,luciferase reporter transactivation,PXR LBD (GAL4 fusion); concentration: 100 µM,0.74
same,luciferase reporter transactivation,RARalpha (GAL4 fusion); concentration: 1 µM,1.02
same,luciferase reporter transactivation,RARalpha (GAL4 fusion); concentration: 2.5 µM,0.969
same,luciferase reporter transactivation,RARalpha (GAL4 fusion); concentration: 5 µM,1.32
same,luciferase reporter transactivation,RARalpha (GAL4 fusion); concentration: 10 µM,1.47
same,luciferase reporter transactivation,RARalpha (GAL4 fusion); concentration: 100 µM,1.71
O=C(O)C(F)(F)C(F)(F)F [perfluoropropanoic acid],luciferase reporter transactivation,CAR LBD (GAL4 fusion); concentration: 1 µM,0.94
same,luciferase reporter transactivation,CAR LBD (GAL4 fusion); concentration: 5 µM,0.855
same,luciferase reporter transactivation,CAR LBD (GAL4 fusion); concentration: 10 µM,0.923
same,luciferase reporter transactivation,CAR LBD (GAL4 fusion); concentration: 25 µM,0.983
same,luciferase reporter transactivation,CAR LBD (GAL4 fusion); concentration: 50 µM,1.12
same,luciferase reporter transactivation,CAR LBD (GAL4 fusion); concentration: 100 µM,1.11
same,luciferase reporter transactivation,CAR LBD (GAL4 fusion); concentration: 250 µM,1.15
same,luciferase reporter transactivation,CAR LBD (GAL4 fusion); concentration: 500 µM,1.31
same,luciferase reporter transactivation,[1]; concentration: 1 µM,0.9
same,luciferase reporter transactivation,[1]; concentration: 5 µM,0.907
same,luciferase reporter transactivation,[1]; concentration: 10 µM,0.949
same,luciferase reporter transactivation,[1]; concentration: 25 µM,0.933
same,luciferase reporter transactivation,[1]; concentration: 50 µM,1
same,luciferase reporter transactivation,[1]; concentration: 100 µM,0.953
same,luciferase reporter transactivation,[1]; concentration: 250 µM,0.94
same,luciferase reporter transactivation,[1]; concentration: 500 µM,0.97
same,luciferase reporter transactivation,[2]; concentration: 1 µM,0.959
same,luciferase reporter transactivation,[2]; concentration: 5 µM,1.14
same,luciferase reporter transactivation,[2]; concentration: 10 µM,1.27
same,luciferase reporter transactivation,[2]; concentration: 25 µM,1.2
same,luciferase reporter transactivation,[2]; concentration: 50 µM,1.26
same,luciferase reporter transactivation,[2]; concentration: 100 µM,1.21
same,luciferase reporter transactivation,[2]; concentration: 250 µM,1.22
same,luciferase reporter transactivation,[2]; concentration: 500 µM,1.31
same,luciferase reporter transactivation,PXR LBD (GAL4 fusion); concentration: 1 µM,0.362
same,luciferase reporter transactivation,PXR LBD (GAL4 fusion); concentration: 5 µM,0.532
same,luciferase reporter transactivation,PXR LBD (GAL4 fusion); concentration: 10 µM,0.495
same,luciferase reporter transactivation,PXR LBD (GAL4 fusion); concentration: 25 µM,0.632
same,luciferase reporter transactivation,PXR LBD (GAL4 fusion); concentration: 50 µM,0.626
same,luciferase reporter transactivation,PXR LBD (GAL4 fusion); concentration: 100 µM,0.695
same,luciferase reporter transactivation,PXR LBD (GAL4 fusion); concentration: 250 µM,0.601
same,luciferase reporter transactivation,PXR LBD (GAL4 fusion); concentration: 500 µM,0.727
same,luciferase reporter transactivation,RARalpha (GAL4 fusion); concentration: 1 µM,0.332
same,luciferase reporter transactivation,RARalpha (GAL4 fusion); concentration: 5 µM,0.321
same,luciferase reporter transactivation,RARalpha (GAL4 fusion); concentration: 10 µM,0.367
same,luciferase reporter transactivation,RARalpha (GAL4 fusion); concentration: 25 µM,0.387
same,luciferase reporter transactivation,RARalpha (GAL4 fusion); concentration: 50 µM,0.632
same,luciferase reporter transactivation,RARalpha (GAL4 fusion); concentration: 100 µM,0.652
same,luciferase reporter transactivation,RARalpha (GAL4 fusion); concentration: 250 µM,0.977
same,luciferase reporter transactivation,RARalpha (GAL4 fusion); concentration: 500 µM,0.946
